Data: PubChem BioAssay (NCATS)
Activity calls are given as the source filed them. The call rests on the fitted dose curve; in most records, active means well fitted curve in the direction sought with a large enough effect; inconclusive means small, poorly fitted or top-dose-only effect, or effect the other way, or another doubt; inactive means no such curve, though single readings can be large or run the other way.

Each compound was assayed against Beta-2 adrenergic receptor (Homo sapiens) (UniProt P07550) (assay: qHTS validation assay of beta-arrestin-biased ligands of beta2-adrenergic receptor (AID 485366)). Conditions: cell-based beta-arrestin recruitment to ADRB2, qHTS; series mostly up to 46.1 µM.
Chain of Beta-2 adrenergic receptor (Homo sapiens) (P07550 whole entry, looked up): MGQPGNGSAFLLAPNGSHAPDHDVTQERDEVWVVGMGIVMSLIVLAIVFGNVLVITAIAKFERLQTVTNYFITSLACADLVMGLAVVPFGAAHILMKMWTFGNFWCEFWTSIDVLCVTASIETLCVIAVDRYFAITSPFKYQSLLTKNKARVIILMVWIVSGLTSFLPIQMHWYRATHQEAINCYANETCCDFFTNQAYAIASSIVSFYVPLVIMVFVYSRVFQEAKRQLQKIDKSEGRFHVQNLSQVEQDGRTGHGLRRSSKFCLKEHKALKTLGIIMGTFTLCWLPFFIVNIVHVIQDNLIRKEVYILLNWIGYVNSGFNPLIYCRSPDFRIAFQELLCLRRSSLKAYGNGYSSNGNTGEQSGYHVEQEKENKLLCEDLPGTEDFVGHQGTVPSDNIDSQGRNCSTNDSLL
Excerpt: NIH Molecular Libraries Probe Production Network [MLPCN]
NIH Chemical Genomics Center [NCGC]
PI: Bryan Roth and Bob Lefkowitz
The concept of biased agonism is an emerging concept of molecular pharmacology which proposes that seven transmembrane receptors (7TMRs) or G protein-coupled receptors (GPCRs), exist in multiple signaling conformations and complexes and that ligands (either agonists or antagonists) can induce signaling biased responses for distinct signal transduction cascades.
Furthermore, accumulating evidence over the last decade has drawn attention to a novel function of beta-arrestins as signal transducers that scaffold various signaling molecules upon activation of 7TMRs. […] This beta-arrestin-biased signaling presumably leads to distinct physiological outcomes from those by G protein activation.
Additionally, the active receptor conformations which […] on this beta-arrestin signaling are likely different from those activating G protein signaling
The goal of this screening project will be to discover and optimize novel beta-arrestin-biased ligands for beta2-AR signaling. A luminescent cell-based assay for beta2-AR-mediated agonism, known as the Tango assay, has been validated in which ligand binding of a recombinant beta2-AR and subsequent recruitment of a recombinant beta-arrestin lead to the release of the transcriptional activator tTA, which upregulates transcription of a tTA-responsive luciferase gene. […] Compounds were screened as a concentration-titration series that ranged from 46 microM to 0.6 nM.
NCGC Assay Protocol Summary:
Tango cells were dispensed into white, solid, tissue-culture-treated 1536-well plates at 1500 cells/well in DMEM, containing 1% fetal bovine serum (FBS). Then, 23 nL of compounds or DMSO were delivered to each well using a pin tool. Plates were incubated at 37 degrees C, 5% CO2 for 18 hr. Then 2.5 uL luminescent substrate mix (in-house prepared: 150 mM Tris-Cl, pH 7.6, 3 mM MgCl2, 1% Triton X-100, 5 mM DTT, 0.5 mM CoA, 0.15 mM ATP, 0.44 mM D-luciferin, final concentrations) was added to each well. Plates were then incubated for 15 minutes at room temperature, and subsequently measured on a ViewLux plate reader for luminescent signal using a clear filter with a 10 second exposure and 2x binning. The %Activity was determined from the corrected luminescence values.
Concentration-response curves were fitted to the signals arising from the resulting luminescence. The concentration-effect curves were then classified based on curve quality (r2), response magnitude and degree of measured activity, and compounds were subsequently categorized based on their curve class.
Keywords: biased agonism, beta2-AR, beta-arrestin, GPCR, 7TMR, Tango, luminescence, MLSMR, MLPCN, NIH Roadmap, qHTS, NCGC
In the case of Cc1[nH]c(=O)c(C#N)cc1-c1ccc2nccn2c1, the outcome is reported as “inactive”.
For O=c1n(CCCN2CCN(c3cccc(Cl)c3)CC2)nc2ccccn12, the outcome was “inactive”.
For Cc1ccccc1C(OCCN(C)C)c1ccccc1 (stereo not given), the outcome was “inactive”.
In the case of NS(=O)(=O)c1cc2c(cc1Cl)NC=NS2(=O)=O, the outcome is reported as “inactive”.
For Cc1cc2c(C(C)C)c(O)c(O)c(C=O)c2c(O)c1-c1c(C)cc2c(C(C)C)c(O)c(O)c(C=O)c2c1O, the outcome was “inactive”.
In the case of OC(CN1CCC(Cc2ccc(F)cc2)CC1)c1ccc(Cl)cc1 (stereo not given), the outcome is reported as “inactive”.
In the case of Cc1cn[nH]c1, the outcome is reported as “inactive”.
With CCOC(=O)N1CCC(=C2c3ccc(Cl)cc3CCc3cccnc32)CC1 the outcome was “inactive”.
For O=C(O)COCCN1CCN(C(c2ccccc2)c2ccc(Cl)cc2)CC1 (stereo not given), the outcome was “inactive”.
In the case of O=C(Nc1nc2ccccc2n1CCN1CCOCC1)c1cccc([N+](=O)[O-])c1, the outcome is reported as “inactive”.
For O=c1[nH]cnc2[nH]ncc12, the outcome was “inactive”.
Clc1cccc(Cl)c1NC1=NCCN1 was tested, and the outcome was “inactive”.
With O=NN(CCCl)C(=O)NCCCl the outcome was “inactive”.
In the case of CCOC(=O)C1=C[C@]2(CC)CCCN3CCc4c(n1c1ccccc41)[C@@H]32, the outcome is reported as “inactive”.
NC[C@H](O)c1ccc(O)c(O)c1 was tested, and the outcome was “inactive”.
For CCn1cc(C(=O)O)c(=O)c2cc(F)c(N3CCNC(C)C3)c(F)c21 (stereo not given), the outcome was “inactive”.
c1ccc([C@H]2CN3CCSC3=N2)cc1 was tested, and the outcome was “inactive”.
NC(=O)c1cnccn1 was tested, and the outcome was “inactive”.
For CC(=O)Oc1ccccc1C(=O)O, the outcome was “inactive”.
In the case of Cc1oncc1C(=O)Nc1ccc(C(F)(F)F)cc1, the outcome is reported as “inactive”.
In the case of CCCC(CCC)C(=O)O, the outcome is reported as “inactive”.
CN1CCN(CCCN2c3ccccc3Sc3ccc(C(F)(F)F)cc32)CC1 was tested, and the outcome was “inactive”.
In the case of Oc1ccc(C2CNCCc3c2cc(O)c(O)c3Cl)cc1 (stereo not given), the outcome is reported as “inactive”.
With CCCCNc1cc(C(=O)O)cc(S(N)(=O)=O)c1Oc1ccccc1 the outcome was “inactive”.
In the case of N=c1nc(N2CCCCC2)cc(N)n1O, the outcome is reported as “inactive”.
Cc1ccc(N(CC2=NCCN2)c2cccc(O)c2)cc1 was tested, and the outcome was “inactive”.
With NNCCc1ccccc1 the outcome was “inactive”.
CCN(CC)CCCC(C)Nc1ccnc2cc(Cl)ccc12 (stereo not given) was tested, and the outcome was “inactive”.
In the case of Cc1cccc(-c2[nH]c(C(C)(C)C)nc2-c2ccc3nccnc3c2)n1, the outcome is reported as “inactive”.
In the case of NCCc1ccc(O)c(O)c1, the outcome is reported as “inactive”.
In the case of NC(N)=NC(=O)c1nc(Cl)c(N)nc1N, the outcome is reported as “inactive”.
In the case of N[C@@H]1CONC1=O, the outcome is reported as “inactive”.
With C1COC(NC(C2CC2)C2CC2)=N1 the outcome was “inactive”.
In the case of Nc1ccc(S(=O)(=O)Nc2ccnn2-c2ccccc2)cc1, the outcome is reported as “inactive”.
With Cc1[nH]c(=O)c(C#N)cc1-c1ccncc1 the outcome was “inactive”.
For CNC[C@H](O)c1cccc(O)c1, the outcome was “inactive”.
With CC(C[N+](C)(C)C)OC(N)=O (stereo not given) the outcome was “inactive”.
In the case of NCCCC(N)(C(=O)O)C(F)F (stereo not given), the outcome is reported as “inactive”.
In the case of C[C@]12CCC(=O)C=C1CC[C@@H]1[C@@H]2[C@@H](O)C[C@@]2(C)[C@H]1CC[C@]2(O)C(=O)CO, the outcome is reported as “inactive”.
With Cc1cnc(NC(=O)C2=C(O)c3ccccc3S(=O)(=O)N2C)s1 the outcome was “inactive”.
